This note sets out measurements from ChEMBL document CHEMBL3988442, “University of Dundee, Small-Polar-MMV Screening Library” (2021).

For some of these results: Results with a measured potency or affinity are listed apart.

What all share (design): scale not given: direction of the effect not stated beside the values
The target of assay [1] is Protein translocase subunit SecA (Escherichia coli (strain K12)) (UniProt P10408). The assay is described as follows: Assay to Identify E. coli SecA ATPase Inhibitors. In kind it is functional. The note with it: 30 µM.
Protein translocase subunit SecA (Escherichia coli (strain K12)), sequence (P10408 whole entry): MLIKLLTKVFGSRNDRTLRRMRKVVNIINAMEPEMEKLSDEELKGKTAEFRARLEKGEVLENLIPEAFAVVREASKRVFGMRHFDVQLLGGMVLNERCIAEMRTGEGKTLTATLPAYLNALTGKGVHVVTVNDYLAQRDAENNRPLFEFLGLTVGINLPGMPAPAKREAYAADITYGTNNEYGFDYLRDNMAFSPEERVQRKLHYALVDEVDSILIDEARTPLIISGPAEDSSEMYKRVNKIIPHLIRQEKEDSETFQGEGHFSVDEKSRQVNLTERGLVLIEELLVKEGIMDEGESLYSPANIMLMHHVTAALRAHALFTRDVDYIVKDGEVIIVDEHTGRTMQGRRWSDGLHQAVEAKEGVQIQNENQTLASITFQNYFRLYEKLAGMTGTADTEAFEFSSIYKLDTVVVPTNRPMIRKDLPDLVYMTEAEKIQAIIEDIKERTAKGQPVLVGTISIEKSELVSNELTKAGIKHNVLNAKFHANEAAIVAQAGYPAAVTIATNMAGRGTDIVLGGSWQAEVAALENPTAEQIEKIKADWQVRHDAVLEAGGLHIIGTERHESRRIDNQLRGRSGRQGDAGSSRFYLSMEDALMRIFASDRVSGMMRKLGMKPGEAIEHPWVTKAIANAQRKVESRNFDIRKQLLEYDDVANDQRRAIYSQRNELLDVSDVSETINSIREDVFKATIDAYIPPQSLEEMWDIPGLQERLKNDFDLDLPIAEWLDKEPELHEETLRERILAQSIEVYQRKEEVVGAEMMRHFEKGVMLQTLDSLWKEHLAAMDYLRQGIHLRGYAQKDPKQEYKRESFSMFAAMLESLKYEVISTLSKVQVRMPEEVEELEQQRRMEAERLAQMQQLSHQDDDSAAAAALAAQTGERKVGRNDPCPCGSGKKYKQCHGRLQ
Assay [2] addresses T1, Ubiquitin-activating enzyme e1, putative (Leishmania donovani (strain BPK282A1)) (UniProt E9BSI1).
T1 sequence (whole entry): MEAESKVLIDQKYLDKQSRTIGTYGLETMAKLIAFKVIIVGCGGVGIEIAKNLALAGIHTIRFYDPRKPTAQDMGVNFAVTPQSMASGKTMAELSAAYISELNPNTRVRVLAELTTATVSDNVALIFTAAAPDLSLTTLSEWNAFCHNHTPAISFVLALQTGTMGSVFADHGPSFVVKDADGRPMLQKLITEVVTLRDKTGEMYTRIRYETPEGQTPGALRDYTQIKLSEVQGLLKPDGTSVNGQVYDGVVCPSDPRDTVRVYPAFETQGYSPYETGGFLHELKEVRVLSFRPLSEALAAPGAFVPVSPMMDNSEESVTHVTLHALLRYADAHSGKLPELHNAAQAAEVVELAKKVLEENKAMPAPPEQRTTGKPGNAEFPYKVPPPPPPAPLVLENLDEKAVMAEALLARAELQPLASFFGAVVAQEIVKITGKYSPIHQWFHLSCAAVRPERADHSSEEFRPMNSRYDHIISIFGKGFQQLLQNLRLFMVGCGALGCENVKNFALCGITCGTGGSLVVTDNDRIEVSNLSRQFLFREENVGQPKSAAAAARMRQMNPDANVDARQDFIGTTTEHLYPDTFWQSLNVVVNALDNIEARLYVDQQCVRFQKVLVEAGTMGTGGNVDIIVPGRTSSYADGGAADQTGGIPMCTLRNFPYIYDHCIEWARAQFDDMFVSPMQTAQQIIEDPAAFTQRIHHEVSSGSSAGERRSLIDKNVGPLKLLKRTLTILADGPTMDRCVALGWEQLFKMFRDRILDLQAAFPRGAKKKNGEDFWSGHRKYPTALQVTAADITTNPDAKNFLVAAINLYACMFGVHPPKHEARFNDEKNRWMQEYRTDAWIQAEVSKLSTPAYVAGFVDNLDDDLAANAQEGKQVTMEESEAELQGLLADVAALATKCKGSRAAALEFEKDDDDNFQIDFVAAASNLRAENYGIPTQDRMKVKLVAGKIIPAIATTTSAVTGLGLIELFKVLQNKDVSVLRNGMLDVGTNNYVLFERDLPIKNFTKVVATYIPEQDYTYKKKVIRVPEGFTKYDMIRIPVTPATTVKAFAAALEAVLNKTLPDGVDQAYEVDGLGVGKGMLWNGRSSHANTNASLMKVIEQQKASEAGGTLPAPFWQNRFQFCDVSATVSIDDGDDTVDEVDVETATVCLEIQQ
The assay is described as follows: Leishmania donovani Ubiquitin Activating Enzyme (LdE1). In kind it is functional. The note with it: 30 µM.

Assay [3] addresses AMP-activated protein kinase, AMPK (Homo sapiens) (UniProt P54646+O43741+P54619+Q9UGJ0+Q9Y478+Q13131+Q9UGI9). The assay is described as follows: AMP-dependent Kinase enzyme assay. An in vitro enzyme assay that detects ADP turnover that is directly proportional to AMPK activity. This uses naive AMPK that is activated during the assay with MK-8722. It counts as functional. The settings on record: 30 µM.

In assay [4] the target is Sialic acid-binding Ig-like lectin 9 (Homo sapiens) (UniProt Q9Y336). The assay is described as follows: Hs-Siglec9 ALPHAscreen SOP 20170721. The settings on record: 10 µM. (In general: Alpha assays give light when donor and acceptor beads are brought close together.)
Sialic acid-binding Ig-like lectin 9 (Homo sapiens), sequence (Q9Y336 whole entry): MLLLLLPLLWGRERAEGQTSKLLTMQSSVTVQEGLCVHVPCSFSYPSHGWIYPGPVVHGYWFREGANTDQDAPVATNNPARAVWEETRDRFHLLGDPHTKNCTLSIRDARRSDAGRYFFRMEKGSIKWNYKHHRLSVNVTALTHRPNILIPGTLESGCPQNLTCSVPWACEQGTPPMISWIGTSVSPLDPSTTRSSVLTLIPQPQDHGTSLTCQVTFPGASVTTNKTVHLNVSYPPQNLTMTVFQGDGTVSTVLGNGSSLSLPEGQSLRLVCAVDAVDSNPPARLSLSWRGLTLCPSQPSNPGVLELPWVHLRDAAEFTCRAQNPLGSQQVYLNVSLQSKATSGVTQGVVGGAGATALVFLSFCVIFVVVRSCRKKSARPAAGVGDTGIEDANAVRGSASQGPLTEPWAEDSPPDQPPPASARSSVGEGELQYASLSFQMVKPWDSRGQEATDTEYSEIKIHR
For another assay, the system named is Trypanosoma cruzi. In words: Trypanosoma cruzi phosphomannomutase and mannose-1-phosphate guanylyltransferase assay. In kind it is functional. The note with it: 10 µM.
Assay [5] deals with T2, Arginase-2, mitochondrial (Homo sapiens) (UniProt P78540).
T2 sequence (whole entry): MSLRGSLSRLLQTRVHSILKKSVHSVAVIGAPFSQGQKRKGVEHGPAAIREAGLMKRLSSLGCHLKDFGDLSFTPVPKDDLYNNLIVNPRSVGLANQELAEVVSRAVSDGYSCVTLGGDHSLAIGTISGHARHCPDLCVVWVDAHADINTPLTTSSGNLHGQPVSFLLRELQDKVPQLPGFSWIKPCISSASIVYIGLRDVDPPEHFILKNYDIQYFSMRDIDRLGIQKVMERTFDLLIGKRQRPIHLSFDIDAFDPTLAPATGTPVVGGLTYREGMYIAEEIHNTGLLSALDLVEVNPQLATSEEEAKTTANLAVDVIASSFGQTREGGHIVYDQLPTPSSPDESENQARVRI
In words: in vitro enzyme assay to detect the production of urea directly proportional to the activity of Arginase II. Note: in the data most compounds retested in dose-response had high values. It counts as functional. The settings on record: 33.3 µM.

Assay [6] deals with T3, Proteasome subunit beta (Trypanosoma cruzi) (UniProt O96673).
T3 sequence (whole entry): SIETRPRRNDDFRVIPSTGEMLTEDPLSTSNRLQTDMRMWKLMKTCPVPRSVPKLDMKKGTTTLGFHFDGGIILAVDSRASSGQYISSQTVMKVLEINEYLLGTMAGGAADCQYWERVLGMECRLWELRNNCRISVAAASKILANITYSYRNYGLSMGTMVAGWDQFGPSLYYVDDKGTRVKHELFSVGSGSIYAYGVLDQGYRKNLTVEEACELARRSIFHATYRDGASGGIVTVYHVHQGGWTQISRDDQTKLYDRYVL
In words: Trypanosoma cruzi proteasome chymotrypsin-like activity (TcProtChymo) assay. Note: in the data most compounds retested in dose-response had high values. The settings on record: 9.37 µM. In kind it is functional.

Another assay is filed under the species Homo sapiens. The assay is described as follows: To identify inhibition of the IFN signalling (Jak-Stat) pathway via expression of an eGFP reporter gene under the control of an IFN-stimulated response element (ISRE) containing MxA promoter. It counts as functional. The settings on record: 30 µM. (A reporter such as luciferase makes a cellular process visible.)

Assay [7] has as its target T4, Tyrosyl-tRNA synthetase, putative (Trypanosoma cruzi (strain CL Brener)) (UniProt Q4DSP6).
T4 sequence (whole entry): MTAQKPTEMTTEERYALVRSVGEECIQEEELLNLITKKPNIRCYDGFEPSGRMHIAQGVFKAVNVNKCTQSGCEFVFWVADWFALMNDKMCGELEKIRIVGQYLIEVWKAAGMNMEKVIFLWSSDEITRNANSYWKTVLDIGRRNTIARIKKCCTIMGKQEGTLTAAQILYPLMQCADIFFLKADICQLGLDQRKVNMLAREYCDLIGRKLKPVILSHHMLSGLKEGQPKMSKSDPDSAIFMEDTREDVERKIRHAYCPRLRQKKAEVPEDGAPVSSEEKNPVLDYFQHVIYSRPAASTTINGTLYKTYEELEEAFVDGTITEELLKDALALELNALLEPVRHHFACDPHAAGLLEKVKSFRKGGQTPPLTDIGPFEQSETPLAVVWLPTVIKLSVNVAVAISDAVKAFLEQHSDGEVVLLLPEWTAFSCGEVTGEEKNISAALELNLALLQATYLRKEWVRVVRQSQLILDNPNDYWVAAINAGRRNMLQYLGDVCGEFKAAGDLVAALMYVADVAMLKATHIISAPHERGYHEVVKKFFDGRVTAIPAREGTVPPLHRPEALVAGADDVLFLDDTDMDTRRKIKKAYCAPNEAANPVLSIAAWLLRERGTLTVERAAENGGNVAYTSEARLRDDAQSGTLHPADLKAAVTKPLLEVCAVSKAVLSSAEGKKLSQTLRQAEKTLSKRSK
The assay is described as follows: Trypanosoma cruzi tyrosyl tRNA synthetase (TcYRS) _High Tyrosine SOP. Note: in the data most compounds retested in dose-response had high values. It counts as functional. The settings on record: 30 µM.

The target in assay [8] is T4, Tyrosyl-tRNA synthetase, putative (Trypanosoma cruzi (strain CL Brener)). In words: Trypanosoma cruzi tyrosyl tRNA synthetase (TcYRS) SOP. It counts as functional. The note with it: 30 µM.
Assay [9] deals with Chromo domain-containing protein 1 (Saccharomyces cerevisiae (strain ATCC 204508 / S288c) (Baker's yeast)) (UniProt P32657). The assay is described as follows: ScCHD-1 Enzyme Inhibition Assay. Note: in the data most compounds retested in dose-response had high values. In kind it is functional. The settings on record: 30 µM.
Chromo domain-containing protein 1 (Saccharomyces cerevisiae (strain ATCC 204508 / S288c) (Baker's yeast)), sequence (P32657 whole entry, the tested form may be a part): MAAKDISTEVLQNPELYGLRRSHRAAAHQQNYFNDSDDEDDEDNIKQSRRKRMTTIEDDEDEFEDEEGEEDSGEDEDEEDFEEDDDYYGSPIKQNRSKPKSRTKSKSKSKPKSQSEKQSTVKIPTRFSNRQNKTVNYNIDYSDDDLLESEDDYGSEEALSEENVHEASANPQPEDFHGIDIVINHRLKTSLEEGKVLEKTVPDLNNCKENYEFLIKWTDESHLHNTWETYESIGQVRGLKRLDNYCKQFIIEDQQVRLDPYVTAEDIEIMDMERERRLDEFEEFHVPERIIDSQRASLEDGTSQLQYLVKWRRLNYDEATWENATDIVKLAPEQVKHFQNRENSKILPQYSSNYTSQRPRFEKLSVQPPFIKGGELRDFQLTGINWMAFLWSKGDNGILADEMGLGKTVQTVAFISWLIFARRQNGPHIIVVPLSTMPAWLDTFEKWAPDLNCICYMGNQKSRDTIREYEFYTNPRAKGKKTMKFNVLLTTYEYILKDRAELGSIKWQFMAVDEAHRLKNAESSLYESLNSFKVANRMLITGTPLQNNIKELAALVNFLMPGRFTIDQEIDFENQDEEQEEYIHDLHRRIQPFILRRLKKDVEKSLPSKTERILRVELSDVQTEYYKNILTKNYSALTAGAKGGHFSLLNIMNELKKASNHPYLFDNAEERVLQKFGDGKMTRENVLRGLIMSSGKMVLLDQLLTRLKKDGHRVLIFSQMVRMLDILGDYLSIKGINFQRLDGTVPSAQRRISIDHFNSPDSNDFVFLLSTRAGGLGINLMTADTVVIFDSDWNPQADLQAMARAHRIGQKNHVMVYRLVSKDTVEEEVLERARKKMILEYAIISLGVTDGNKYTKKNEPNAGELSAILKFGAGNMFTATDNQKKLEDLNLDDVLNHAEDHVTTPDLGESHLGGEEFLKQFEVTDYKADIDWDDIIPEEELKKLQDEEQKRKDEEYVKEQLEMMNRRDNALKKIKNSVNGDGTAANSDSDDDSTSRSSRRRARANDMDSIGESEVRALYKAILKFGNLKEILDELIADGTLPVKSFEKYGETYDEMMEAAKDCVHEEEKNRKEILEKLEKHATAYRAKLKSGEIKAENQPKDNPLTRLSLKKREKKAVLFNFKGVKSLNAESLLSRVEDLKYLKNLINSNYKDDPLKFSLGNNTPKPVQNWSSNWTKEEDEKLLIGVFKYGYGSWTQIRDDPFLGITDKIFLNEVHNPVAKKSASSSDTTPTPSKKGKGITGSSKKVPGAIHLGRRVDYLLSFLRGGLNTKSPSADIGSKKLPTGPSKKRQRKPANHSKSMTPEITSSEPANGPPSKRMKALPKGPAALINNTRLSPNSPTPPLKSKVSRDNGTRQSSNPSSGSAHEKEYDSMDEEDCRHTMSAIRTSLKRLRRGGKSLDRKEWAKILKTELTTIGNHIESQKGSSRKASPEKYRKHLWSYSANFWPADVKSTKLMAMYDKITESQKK

`Cc1cc(C)nc(Nc2cc(C3CCCN(C)C3)nc(C)n2)n1` (stereo unspecified): the Percent Effect is -3.56% in [1]; 9.46% in assay [2]; -3.72% in assay [3]; 6.27% in assay [4]; 1.19% with Trypanosoma cruzi; -1.62% in assay [5]. Also, the Percent Effect in assay [6] was 9.2%; in the assay filed under Homo sapiens, 1.68%; in assay [7], 4.3%; in assay [8], 11.7%; in assay [9], -18.4%.

On to `CC(C)NC(=O)N1CC[C@@H]2CN(Cc3ccccc3)S(=O)(=O)[C@@H]2CC1`, for which the Percent Effect is -7.87% in assay [1]; -13.5% in [2]; 131% in assay [3]; -3.29% in assay [4]; -6.16% in the assay with Trypanosoma cruzi; 0.319% in assay [5]. In addition, the Percent Effect is 6.09% in assay [6]; 29.7% in the assay filed under Homo sapiens; -5.41% in assay [7]; -5.13% in assay [8]; -1.09% in assay [9].

Regarding `CC(NC(=O)NCCCc1n[nH]c(N)c1C#N)c1cccs1` (stereo unspecified), the Percent Effect in assay [1] was -4.67%; in assay [2], 22.8%; in assay [3], 38.5%; in assay [4] it was -12.2%; in the assay with Trypanosoma cruzi, 6.52%; in assay [5], -14.1%. Moreover, the Percent Effect in [6] was 16.6%; in the assay filed under Homo sapiens, 15.9%; in [7], 8.37%; in assay [8] it was 24.1%; in assay [9] it was -7.24%.

Turning to `CNC(=O)C1Cn2ccnc2C2(CCN(Cc3cccnc3)CC2)O1` (stereo unspecified), the Percent Effect in assay [1] was -4.76%; in assay [2], 10.8%; in assay [3] it was 2.08%; in assay [4], 2.7%; in the assay on Trypanosoma cruzi, -0.684%; in [5], -0.319%. For the same compound, the Percent Effect was 23.4% in assay [6]; -1.62% in the assay filed under Homo sapiens; 9.73% in assay [7]; 25.6% in assay [8]; -0.425% in assay [9].

Consider `O=C(NCCCn1ccnc1)N1CCCC1c1ccncc1` (stereo unspecified), for which the Percent Effect in [1] was -1.66%; in [2], -2.67%; in assay [3], -1.97%; in assay [4] it was -2.62%; in the assay on Trypanosoma cruzi it was -5.36%; in assay [5], 1.56%. Besides, the Percent Effect in [6] is -1.57%; in the assay filed under Homo sapiens, -1.17%; in assay [7] it was -0.546%; in assay [8], 1.24%; in assay [9] it was 5.86%.

With `Cn1cccc1C(=O)NCc1cnc2n1CCN(C(=O)N1CCCC1)C2`, the Percent Effect is -5.97% in assay [1]; 16% in assay [2]; -1.93% in assay [3]; 4.39% in assay [4]; 6.18% with Trypanosoma cruzi; -45% in [5]. The Percent Effect in assay [6] is 7.86%; in the assay filed under Homo sapiens, 3.79%; in assay [7], 2.08%; in assay [8], 12.5%; in [9] it was -6.82%.

As for `CN(C)C(=O)CS(=O)(=O)Cc1cc(Cl)c2c(c1)OCCCO2`, the Percent Effect is -5% in assay [1]; 18.4% in assay [2]; 2.36% in [3]; -11.3% in assay [4]; -4.2% in the assay on Trypanosoma cruzi; 3.24% in assay [5]. The Percent Effect in assay [6] was 6.68%; in the assay listed under Homo sapiens it was 3.48%; in [7] it was 1.48%; in [8], -8.64%; in [9], -7.42%.

With `Cn1cnnc1S(=O)(=O)C1CCN(S(=O)(=O)c2ccc(F)c(Cl)c2)CC1`, the Percent Effect in assay [1] was -0.452%; in assay [2] it was -5.48%; in [3], 9.53%; in [4], -2.11%; in the assay with Trypanosoma cruzi, -1.37%; in [5], 1.36%. In addition, the Percent Effect was 7.1% in [6]; 8.21% in the assay listed under Homo sapiens; -1.07% in assay [7]; 0% in assay [8]; -1.74% in assay [9].

With `Cc1nccn1-c1cc(CNC(=O)CCC2CCCO2)ccn1` (stereo unspecified), the Percent Effect in assay [1] was -0.34%; in assay [2], 26.3%; in [3], 1.23%; in assay [4] it was -7.85%; in the assay with Trypanosoma cruzi, 3.08%; in assay [5] it was 1.8%. In addition, the Percent Effect in [6] was 18.9%; in the assay filed under Homo sapiens, 3.69%; in assay [7] it was 8.37%; in [8] it was 28.4%; in [9], -9.77%.

For `Cc1ccc(-c2nc(CN3CCN(S(=O)(=O)N(C)C)CC3)cs2)o1`, the Percent Effect in [1] is 1.85%; in assay [2], 3.8%; in assay [3] it was 3.49%; in assay [4], -3.53%; in the assay on Trypanosoma cruzi, -3.79%; in assay [5], 1.94%. Besides, the Percent Effect in assay [6] is 20.9%; in the assay listed under Homo sapiens, 43.8%; in assay [7], 8.33%; in [8], 12.7%; in assay [9], -19.4%.

For the compound `CNc1cc(C2CCCN2Cc2ccccc2OCC(=O)O)ccn1` (stereo unspecified), the Percent Effect in [1] is -3.95%; in [2] it was 1.35%; in assay [3], 11.6%; in assay [4] it was 2.57%; in the assay on Trypanosoma cruzi it was -3.16%; in assay [5] it was 0.232%. The Percent Effect in assay [6] is 2.34%; in the assay listed under Homo sapiens, 4.49%; in assay [7], 5.38%; in [8], 9.09%; in [9] it was -8.55%.
